In PubChem BioAssay AID1159580 (chemical genetic matrix, 2015):
Among all 5,500 compounds or so, about 2,000 (36%) were called active. Another 18% or so got no clear call; they are omitted. Cut-off read from the data, not from the text of the source: active = normalized growth mostly below about 0.91 (no sharp cut-off); inconclusive = no clear call, values can overlap the other calls; inactive = mostly above about 0.92. The list shows a part of the results.

Assay: chemical genetic growth profiling, strain panel (AID 1159580);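 note: tested at 20 µM; growth read once vehicle control cultures reached saturation at 30 °C; 1 = growth at the plate median or of vehicle wells; lower values mean less growth of the strain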
Conditions: growth OD

Measured: normalized growth

S=c1nc[nH]c2nc[nH]c12
inactive: S. cerevisiae deletion strains, locus YJR075W, strain HOC1, active compounds read low 0.996 | S. cerevisiae deletion strains, locus YKL009W, strain mrt4, active compounds read low 0.987 | S. cerevisiae deletion strains, locus YKL068W, active compounds read low 0.983 | S. cerevisiae deletion strains, locus YKL085W, strain MDH1 (second series), active compounds read low 0.966 | S. cerevisiae deletion strains, locus YKL085W, strain MDH1, active compounds read low 0.966 | S. cerevisiae deletion strains, locus YKL160W, strain elf1, active compounds read low 1.04 | S. cerevisiae deletion strains, locus YKR001C, strain vps1, active compounds read low 0.99 | S. cerevisiae deletion strains, locus YKR026C, strain gcn3, active compounds read low 1.01 | S. cerevisiae deletion strains, locus YKR091W, strain srl3, active compounds read low 0.996 | S. cerevisiae deletion strains, locus YLL001W, strain dnm1, active compounds read low 1.01 | S. cerevisiae deletion strains, locus YLL026W, active compounds read low 1.01 | S. cerevisiae deletion strains, locus YLL041C, strain sdh2, active compounds read low 0.989 | S. cerevisiae deletion strains, locus YLR027C, strain aat2, active compounds read low 1.02 | S. cerevisiae deletion strains, locus YLR039C, strain RIC1, active compounds read low 1 | S. cerevisiae deletion strains, locus YLR058C, strain SHM2, active compounds read low 0.982 | S. cerevisiae deletion strains, locus YLR102C, strain apc9, active compounds read low 0.978 | S. cerevisiae deletion strains, locus YLR113W, strain HOG1, active compounds read low 1 | S. cerevisiae deletion strains, locus YLR221C, strain rsa3, active compounds read low 1.01 | S. cerevisiae deletion strains, locus YLR258W, strain gsy2, active compounds read low 1.01 | S. cerevisiae deletion strains, locus YLR262C, strain YPT6 (second series), active compounds read low 1.03 | S. cerevisiae deletion strains, locus YLR262C, strain YPT6, active compounds read low 0.959 | S. cerevisiae deletion strains, locus YLR268W, strain sec22, active compounds read low 1 | S. cerevisiae deletion strains, locus YLR320W, strain mms22, active compounds read low 1.02 | S. cerevisiae deletion strains, locus YLR330W, strain CHS5, active compounds read low 0.992 | S. cerevisiae deletion strains, locus YLR342W, strain FKS1 (second series), active compounds read low 1 | S. cerevisiae deletion strains, locus YLR342W, strain FKS1, active compounds read low 1.02 | S. cerevisiae deletion strains, locus YLR357W, strain rsc2, active compounds read low 1.08 | S. cerevisiae deletion strains, locus YLR370C, strain arc18, active compounds read low 1.01 | S. cerevisiae deletion strains, locus YLR371W, strain rom2, active compounds read low 0.988 | S. cerevisiae deletion strains, locus YLR384C, strain iki3, active compounds read low 1 | S. cerevisiae deletion strains, locus YLR418C, strain cdc73, active compounds read low 1.01 | S. cerevisiae deletion strains, locus YML016C, strain PPZ1, active compounds read low 1 | S. cerevisiae deletion strains, locus YML032C, strain rad52, active compounds read low 1 | S. cerevisiae deletion strains, locus YML120C, strain ndi1, active compounds read low 0.986 | S. cerevisiae deletion strains, locus YML124C, strain tub3, active compounds read low 0.989 | S. cerevisiae deletion strains, locus YMR058W, strain fet3, active compounds read low 0.988 | S. cerevisiae deletion strains, locus YMR078C, strain ctf18, active compounds read low 0.973 | S. cerevisiae deletion strains, locus YMR125W, strain sto1, active compounds read low 1.07 | S. cerevisiae deletion strains, locus YMR129W, active compounds read low 1.01 | S. cerevisiae deletion strains, locus YMR205C, strain PFK2, active compounds read low 1.01 | S. cerevisiae deletion strains, locus YMR223W, strain ubp8, active compounds read low 0.949 | S. cerevisiae deletion strains, locus YMR231W, strain pep5, active compounds read low 1.02 | S. cerevisiae deletion strains, locus YMR263W, strain SAP30, active compounds read low 0.999 | S. cerevisiae deletion strains, locus YMR307W, strain GAS1, active compounds read low 1.08 | S. cerevisiae deletion strains, locus YNL067W, strain RPL9B, active compounds read low 0.996 | S. cerevisiae deletion strains, locus YNL071W, strain lat1, active compounds read low 1 | S. cerevisiae deletion strains, locus YNL183C, strain NPR1, active compounds read low 0.966 | S. cerevisiae deletion strains, locus YNL209W, strain ssb2, active compounds read low 1.03 | S. cerevisiae deletion strains, locus YNL233W, strain BNI4, active compounds read low 1 | S. cerevisiae deletion strains, locus YNL248C, strain rpa49, active compounds read low 1.05 | S. cerevisiae deletion strains, locus YNL250W, strain rad50, active compounds read low 0.974 | S. cerevisiae deletion strains, locus YNL271C, strain bni1, active compounds read low 0.979 | S. cerevisiae deletion strains, locus YNL298W, strain CLA4, active compounds read low 0.989 | S. cerevisiae deletion strains, locus YNL307C, strain MCK1, active compounds read low 0.988 | S. cerevisiae deletion strains, locus YNL322C, strain KRE1 (second series), active compounds read low 1.02 | S. cerevisiae deletion strains, locus YNL322C, strain KRE1, active compounds read low 0.994 | S. cerevisiae deletion strains, locus YNR049C, strain mso1, active compounds read low 1 | S. cerevisiae deletion strains, locus YNR052C, strain pop2, active compounds read low 0.979 | S. cerevisiae deletion strains, locus YOL006C, strain TOP1, active compounds read low 1.01 | S. cerevisiae deletion strains, locus YOL012C, strain htz1 0.693 | S. cerevisiae deletion strains, locus YOL147C, strain pex11, active compounds read low 0.982 | S. cerevisiae deletion strains, locus YOR001W, strain rrp6, active compounds read low 1 | S. cerevisiae deletion strains, locus YOR061W, strain CKA2, active compounds read low 0.993 | S. cerevisiae deletion strains, locus YOR069W, strain VPS5, active compounds read low 0.998 | S. cerevisiae deletion strains, locus YOR070C, strain gyp1, active compounds read low 1.01 | S. cerevisiae deletion strains, locus YOR080W, strain dia2, active compounds read low 1 | S. cerevisiae deletion strains, locus YOR083W, strain WHI5, active compounds read low 0.983 | S. cerevisiae deletion strains, locus YOR106W, strain vam3, active compounds read low 1.03 | S. cerevisiae deletion strains, locus YOR136W, strain idh2, active compounds read low 0.99 | S. cerevisiae deletion strains, locus YOR144C, strain elg1, active compounds read low 1 | S. cerevisiae deletion strains, locus YOR184W, strain ser1, active compounds read low 0.996 | S. cerevisiae deletion strains, locus YOR231W, strain MKK1, active compounds read low 1 | S. cerevisiae deletion strains, locus YOR265W, strain rbl2, active compounds read low 1.01 | S. cerevisiae deletion strains, locus YOR270C, strain vph1, active compounds read low 1.09 | S. cerevisiae deletion strains, locus YOR290C, strain snf2, active compounds read low 1.04 | S. cerevisiae deletion strains, locus YOR316C, strain cot1, active compounds read low 0.982 | S. cerevisiae deletion strains, locus YPL051W, strain arl3, active compounds read low 1.01 | S. cerevisiae deletion strains, locus YPL055C, strain LGE1, active compounds read low 0.992 | S. cerevisiae deletion strains, locus YPL078C, strain atp4, active compounds read low 0.997 | S. cerevisiae deletion strains, locus YPL106C, strain sse1, active compounds read low 1.01 | S. cerevisiae deletion strains, locus YPL240C, strain hsp82, active compounds read low 1.01 | S. cerevisiae deletion strains, locus YPL241C, strain CIN2, active compounds read low 0.994 | S. cerevisiae deletion strains, locus YPL256C, strain CLN2, active compounds read low 1.04 | S. cerevisiae deletion strains, locus YPR119W, strain clb2, active compounds read low 0.977 | S. cerevisiae deletion strains, locus YPR141C, strain kar3, active compounds read low 0.98 | S. cerevisiae deletion strains, locus YPR163C, strain tif3, active compounds read low 0.974 | S. cerevisiae deletion strains, locus YPR167C, strain met16, active compounds read low 0.988 | S. cerevisiae deletion strains, strain wtn01, active compounds read low 0.978 | S. cerevisiae strains, strain wild type, active compounds read low 1
